Data reported in PubChem BioAssay (NCI).
Values joined by “and” are separate entries in the source; they are usually repeats but may differ in a detail not shown here. Identical values can stand only once. The panel holds about 83,000 compounds, 20% with a hit somewhere; the sample as a whole holds those more often.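 The test compound was applied at a single concentration to cells in 96-well plates for 48 hours, and percent growth was recorded.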 Active and inactive are the calls of the source. Rule for the calls: active = growth percent below 10; inactive = the rest.

Tests used:
Experiment in all cases: NCI-60 one-dose screen, 48 h (100 = growth as untreated, 0 = no growth, -100 = all killed)
Conditions in all cases: 10 µM unless noted
[1] = tested on: BT-549 breast
[2] = tested on: MDA-MB-435 melanoma
[3] = tested on: SW-620 colon
[4] = tested on: MCF7 breast
[5] = tested on: HCT-116 colon
[6] = tested on: HCC-2998 colon
[7] = tested on: KM12 colon
[8] = tested on: T-47D breast

| Compound | growth [1] | growth [2] | growth [3] | growth [4] | growth [5] | growth [6] | growth [7] | growth [8] |
| --- | --- | --- | --- | --- | --- | --- | --- | --- |
| Cc1ncsc1CCO | 101% (inactive) and 100% (inactive) | 106% (inactive) and 104% (inactive) | 108% (inactive) and 101% (inactive) | 109% (inactive) and 96% (inactive) | 112% (inactive) and 102% (inactive) | 101% (inactive) and 109% (inactive) | 110% (inactive) and 98.1% (inactive) |  |
| O=C1OC2(c3ccccc31)c1ccc(O)c(O)c1Oc1c2ccc(O)c1O | 118% (inactive) | 112% (inactive) and 130% (inactive) | 105% (inactive) and 113% (inactive) | 109% (inactive) and 105% (inactive) | 110% (inactive) and 102% (inactive) | 104% (inactive) and 109% (inactive) | 104% (inactive) and 113% (inactive) |  |
| CN(C)CCCNC1=C(Cl)C(=O)c2ccccc2C1=O |  | -88.6% (active) and -88.2% (active) | -63% (active) and -57.8% (active) | 45.4% (inactive) and 5.05% (active) | 47.2% (inactive) and 4.88% (active) |  | 83.3% (inactive) and 40.7% (inactive) | 65.3% (inactive) and 32% (inactive) |
| NC(=O)C1CC2C=CC1C2 (stereo not given) |  | 106% (inactive) and 100% (inactive) | 96.2% (inactive) and 97.5% (inactive) | 100% (inactive) and 102% (inactive) | 92.5% (inactive) and 91.5% (inactive) | 76.5% (inactive) and 110% (inactive) | 112% (inactive) and 105% (inactive) | 101% (inactive) and 100% (inactive) |
| CCOC(=O)Nc1nc2ccccc2[nH]1 | 105% (inactive) and 11.7% (inactive) | 96.1% (inactive) and -30% (active) | 108% (inactive) and 12% (inactive) | 113% (inactive) and 17.8% (inactive) | 106% (inactive) and 23% (inactive) | 108% (inactive) and -9.87% (active) | 106% (inactive) and 26.2% (inactive) |  |
| COc1cc(NS(C)(=O)=O)ccc1Nc1c2ccccc2nc2c(C)cccc12 |  | 37.1% (inactive) and 45.7% (inactive) | 6.14% (active) and 16.4% (inactive) | 14.1% (inactive) and 14% (inactive) | 0.292% (active) and 8.67% (active) | -60.5% (active) and -6.07% (active) | -32.8% (active) and 7.97% (active) | 2.65% (active) and 4.75% (active) |
| CCN(CC)CCOc1ccc2c(c1)C(=O)c1cc(OCCN(CC)CC)ccc1-2 |  | 73.4% (inactive) and 67% (inactive) | 34.5% (inactive) and 26.1% (inactive) |  | 44.2% (inactive) and 13.2% (inactive) | 77.9% (inactive) and 56.5% (inactive) | 54.8% (inactive) and 40.4% (inactive) | 111% (inactive) and 131% (inactive) |
| CC(=O)c1ccc2c(c1)N(CCCN1CCN(CCO)CC1)c1ccccc1S2 | 88.1% (inactive) and 44.6% (inactive) | 84.1% (inactive) and -67% (active) | 95% (inactive) and -52.1% (active) | 79.2% (inactive) and -31.2% (active) | 83.9% (inactive) and -11.8% (active) | 102% (inactive) and -55.5% (active) | 105% (inactive) and 2.29% (active) |  |
| COc1ccc2nc(Cl)cc(C)c2c1 |  | 93.6% (inactive) and 96.1% (inactive) | 102% (inactive) and 122% (inactive) | 92.1% (inactive) and 111% (inactive) | 107% (inactive) and 89.6% (inactive) | 108% (inactive) and 96.1% (inactive) | 99.3% (inactive) and 124% (inactive) | 98.5% (inactive) and 128% (inactive) |
| NCCSC(C[N+](=O)[O-])c1ccccc1Cl (stereo not given) |  | -24.7% (active) | -51.3% (active) | -19.1% (active) | -83.9% (active) | -77.8% (active) | -55.6% (active) | 87.5% (inactive) |
| O=C(CCl)c1ccc2c(c1)Nc1ccccc1S2 |  | 100% (inactive) and 88.9% (inactive) | 92.2% (inactive) and 79.1% (inactive) | 85.5% (inactive) and -32.4% (active) | 69.1% (inactive) and 64.3% (inactive) | 83.3% (inactive) | 104% (inactive) and 102% (inactive) | 71.2% (inactive) and -3.6% (active) |
